# Source: PubChem BioAssay (Broad Institute)
# FadD28 binding = M. tuberculosis FadD28 bisubstrate binding inhibition. FadD28 bisubstrate probe binding, fluorescence polarization. inhibition, % at 12.5 µM. 360,000 tested, 0.22% active. AID 588549; in the data active = inhibition above about 8.5%, passing the limit was not always enough
# PfHsp40 rescue = rescue of PfHsp40-mediated yeast toxicity; growth rescue, % at 12.5 µM; S. cerevisiae expressing PfHsp40, growth rescue, ATP luminescence; 340,000 tested, 0.68% active; AID 504582; in the data active = growth rescue above about 28%, passing the limit was not always enough;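 note: yeast W303a lacking pdr1 and pdr3 grown in galactose medium; growth measured after three days at 30 °C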
# PrP 5UTR inh = inhibition of PrP 5' UTR reporter expression; inhibition, % (test concentration not listed); 340,000 tested, 0.35% active; cell-based PrP 5' UTR mRNA reporter, plate reader; in the data active = inhibition above about 52%; note: 0 = median of the neutral control wells
# Mtb BioA inh = blocks M. tuberculosis BioA enzyme activity. inhibition, % at 9.99 µM. AID 602481. purified M. tuberculosis BioA enzyme, plate reader. 360,000 tested, 0.096% active; in the data active = inhibition above about 40%
# TcdB GH inh = inhibitors of Clostridioides difficile toxin B glycohydrolase; P18177; TcdB glycohydrolase enzymatic assay, plate reader; inhibition, % at 9.99 µM; 350,000 tested, 0.24% active; AID 652162; in the data active = inhibition above about 10%
# Active calls of the source: *; x = no result given. Only some compounds are listed: those with a hit (about 1.1% of all), similar ones and a draw of the others.
SMILES,FadD28 binding,PfHsp40 rescue,PrP 5UTR inh,Mtb BioA inh,TcdB GH inh
CC(C)Nc1ccc(Nc2ccnc3cc4ccccc4cc23)cc1,-2,-1,-22,x,7
Cc1onc(-c2ccccc2)c1C(=O)N(Cc1ccco1)Cc1cccs1,-4,11,-2,x,16*
COc1ccc(N2CCN(C(=O)Cc3cccs3)CC2)cc1,-2,-2,-14,3,2
CS(=O)(=O)c1ccc2nc(NC(=O)c3ccc(NS(=O)(=O)c4ccc(F)c(F)c4)cc3)sc2c1,2,-2,-13,-1,2
CC1=NN(c2ccc([N+](=O)[O-])cc2)C(=O)/C1=C\N(C)C,-2,-6,-32,x,1
Cc1ccc(C(=O)NC(=S)NNC(=O)c2ccccc2)cc1,0,39*,0,0,0
Cc1ccc(S(=O)(=O)N(C)C[C@@H]2OCCCC[C@@H](C)Oc3ccc(NC(=O)CCC(F)(F)F)cc3C(=O)N([C@H](C)CO)C[C@H]2C)cc1,x,x,x,0,0
Cc1cc(C)c(S(=O)(=O)N2CCCCC2C(=O)O)c(C)c1 (centres undefined),-2,-1,-36,x,13*
C[C@@H]1CN([C@@H](C)CO)C(=O)c2cc(-c3cccnc3)cnc2O[C@@H]1CN(C)Cc1ccc(-c2ccccc2)cc1,x,x,x,x,-1
O=C(Nc1ccc2c(c1)[C@@H]1C[C@H](CC(=O)N3CCc4ccccc4C3)O[C@H](CO)[C@@H]1O2)C1CCOCC1,x,x,x,-1,-1
CCCCC[C@H]1CCCCC[C@@H](O)C[C@@H](O)[C@@H](O)/C=C/C(=O)O1,x,x,x,x,1
C[C@H]1CN([C@@H](C)CO)C(=O)Cc2cc(NC(=O)Cc3cn(C)c4ccccc34)ccc2O[C@H]1CN(C)C(=O)NC1CCCCC1,x,x,x,4,0
Cc1ccccc1S(=O)(=O)N1CC[C@H]2[C@H](CO)Nc3ccc(-c4ccc(C#N)cc4)cc3[C@H]21,x,x,x,-1,1
C/C(=N\NC(=O)c1c([N+](=O)[O-])c(C)nn1C)c1ccc(NC(=O)C2CCCC2)cc1,0,-1,67*,1,1
Clc1cc2nc3ccccn3c2cc1Cl,0,152*,-19,x,x
CCCCNc1c(-c2ccc(-c3cccc(Cl)c3)cc2)nc2ccccn12,-5,207*,-31,-1,-1
COc1ccccc1C1=NNC(=NCc2ccccc2)SC1,-1,0,-32,x,10*
Cc1ccc(CNc2ccc(O)cc2)cc1,12*,0,-19,0,x
N/C(=N\OC(=O)c1ccc2ccccc2c1)c1ccncc1,-3,1,-22,1,0
CCCNC(=O)N1C[C@H](C)[C@H](OC)CN(C)C(=O)c2ccc(NS(C)(=O)=O)cc2OC[C@H]1C,x,x,x,-1,-2
O=C(CN1C(=O)COc2ccccc21)N1CCCC1,-3,0,-29,-3,-1
CCN1C(=O)/C(=C\N(C)C)c2ccccc21,0,41*,-14,1,x
COc1ccc(S(=O)(=O)n2ccc(-c3cnc(-c4ccccc4)s3)n2)cc1,-2,2,-36,-3,x
O=C(Cc1n[nH]c(=O)c2ccccc12)OCC(=O)c1ccc2c(c1)OCCO2,0,96*,50,0,x
CC(C)CCn1c(COc2ccccc2)n[nH]c1=S,-1,1,-7,-3,2
SMILES,FadD28 binding,PfHsp40 rescue,PrP 5UTR inh,Mtb BioA inh,TcdB GH inh
O=C(Cn1c(=O)oc2ccccc21)Nc1cccc(Cl)c1,11*,0,-6,-1,1
CC12CC3(C)CC(C)(C1)CC(NC(=O)N1CCCC1)(C2)C3,-3,310*,9,1,x
CC(C)NC(=O)N(C)C[C@@H]1Oc2ccc(NC(=O)CCCN(C)C)cc2C(=O)N([C@H](C)CO)C[C@@H]1C,x,x,x,6,0
O=C(O)CCCC(=O)N1CCN(c2nc(-c3ccccc3Cl)c3cc(Br)ccc3n2)CC1,-7,47*,-11,4,0
C=CCNc1nc(-c2ccc(O)c(C(N)=O)c2)cs1,0,0,-15,2,x
O=C(O)c1cc(-c2ccc(/C=C3\NC(=O)N(c4ccc(Cl)cc4)C3=O)o2)ccc1Cl,10*,1,-17,x,-1
